This passage reports inhibition results from PubChem BioAssay AID449762 (Southern Research Specialized Biocontainment Screening …, 2010).

About 1,900 (0.58%) of roughly 330,000 compounds were called active. Inconclusive results (about 4%) are left out. Only a sample is shown. Measured potencies and affinities stand elsewhere. A number with no mark means an inactive call. Rule as the data show it: inconclusive = inhibition above about 70% without an active follow-up result; inactive = below that.

The assay in a line: M. tuberculosis growth inhibition, HTS (AID 449762).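 Also: bacterial growth assessed after seven days of incubation.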 To be noted: M. tuberculosis H37Rv growth inhibition, 7H9 media; at 25 µM; stronger effect = higher value.
As for `C=CCSC1=N/C(=C/c2ccsc2)C(=O)N1c1ccccc1`, the inhibition (usually the drop in the measured response relative to a control, in per cent) is -5.05%.

As for `Cc1cc(C)n(-c2ccc(C(=O)Nc3ccc4c(c3)OCO4)cc2)n1`, the inhibition is 12.7%.

Turning to `Cc1cc(C)n(-c2ccc(C(=O)NCc3ccc4c(c3)OCO4)cc2)n1`, the inhibition is 8.5%.

For the compound `COc1ccc(CCNC(=O)CCc2nc3sc4c(c3c(=O)[nH]2)CCCC4)cc1`, the inhibition is -1.73%.

For the compound `CCCCC(CC)COC(=O)CCCCC(=O)OCC(CC)CCCC` (configuration not stated), the inhibition is 12.3%.

Regarding `CCCCC(CC)CO` (configuration not stated), the inhibition was -4.02%.

`Cc1csc(NC(=O)c2cccs2)n1`: the inhibition was -0.19%.

For the compound `Nc1ccc2nonc2c1[N+](=O)[O-]`, the inhibition was -0.05%.

`Nc1cc(N2CCCCCC2)c2nonc2c1[N+](=O)[O-]`: the inhibition is -8.43%.

Consider `COc1cccc2sc(N(CCN(C)C)C(=O)/C=C/c3cccs3)nc12`, for which the inhibition was 8.94%.

On to `Cc1cccc2sc(N(CCN(C)C)C(=O)/C=C/c3cccs3)nc12`, for which the inhibition is 51.5%.

With `CN(CC(=O)Nc1ccc(S(=O)(=O)N2CCCC2)cc1)Cc1ccc(Cl)cc1Cl`, the inhibition was -3.94%.

Regarding `O=C(CCC(=O)N(CC(=O)NC1CCCC1)Cc1ccc(F)cc1)Nc1nccs1`, the inhibition was 7.88%.

As for `O=C(NC1CC1)c1cccc(S(=O)(=O)Nc2ccccc2F)c1`, the inhibition was -4.2%.

On to `CCN(CC)c1ccc2cc(-c3nc4ccccc4[nH]3)c(=O)oc2c1`, for which the inhibition is 4.76%.

For `CCN(CC)c1ccc(/C=N/Nc2nc3ccccc3[nH]2)c(O)c1`, the inhibition was 19.6%.

On to `O=c1c2oc3ccccc3c2[nH]c(=S)n1-c1ccc(F)cc1`, for which the inhibition is 0.38%.

In the case of `Fc1ccc(C2C3=C(Nc4ncnn42)c2ccccc2OC3c2ccncc2)cc1` (configuration not stated), the inhibition is -5.07%.

On to `Cc1ccc(C2Oc3ccccc3C3=C2C(c2cccs2)n2ncnc2N3)cc1` (configuration not stated), for which the inhibition was 55.2%.

For `C/C=C\C=C\C(=O)N1CC2(CC(c3cccc(NC(=O)COc4ccc(Cl)cc4)c3)=NO2)C[C@H]1C(N)=O` (some centres not stated), the inhibition is 23.8%.

Regarding `COc1cccc(C(=O)C2CCCN(Cc3ccccn3)C2)c1` (configuration not stated), the inhibition was 33.9%.

With `COc1c(C)cc(C(=O)C2CCCN(Cc3ccc(Oc4ncccn4)cc3)C2)cc1C` (configuration not stated), the inhibition was 7.33%.

Regarding `COc1ccc(N2CCN(CCNC(=O)c3ccc(NC(=O)C4CCCO4)cc3)CC2)cc1` (configuration not stated), the inhibition is -2.8%.

`O=C1N=C(N2CCCC2)S/C1=C\c1cn[nH]c1-c1ccccc1`: the inhibition was -6.16%.

In the case of `CC1CCN(C2=NC(=O)/C(=C/c3cn[nH]c3-c3ccccc3)S2)CC1`, the inhibition was 12.8%.

`CCOC(=O)c1[nH]c2c(c1-c1ccccc1)C(=O)CC(c1ccccc1)C2` (configuration not stated): the inhibition is 3.2%.

With `Nc1nc2ccccc2n1CCN1CCCC1`, the inhibition is -1.87%.

Take `CC(C)(C)c1ccc(C(=O)O)c(C(=O)c2ccccc2)c1`: the inhibition is -4.75%.

`Brc1cnc2nc(SC/C=C/c3ccccc3)[nH]c2c1`: the inhibition was -5.71%.

With `COc1cccc(C(=O)NCC2CCN(c3ccc(S(=O)(=O)N4CCOCC4)cc3)CC2)c1`, the inhibition is -13.8%.

Turning to `COc1ccccc1C(=O)NCC1CCN(c2ccc(S(=O)(=O)N3CCOCC3)cc2)CC1`, the inhibition is 2.24%.

Regarding `CC(=O)NS(=O)(=O)c1ccc(NS(=O)(=O)c2ccccc2[N+](=O)[O-])cc1`, the inhibition was 3.53%.

`CCCCNC(=O)CN(c1cc(C(F)(F)F)ccc1Cl)S(C)(=O)=O`: the inhibition is -6.63%.

`CCN(CC)CCCC(C)NC(=O)c1ccc(C(F)(F)F)cc1` (configuration not stated): the inhibition is -7.51%.

As for `O=C(CCN1CCCC1)Nc1ccccc1`, the inhibition is 22.9%.

`Cc1cc(N2CCN(C)CC2)nc2ccc(NC(=S)N3CCCCCC3)cc12`: the inhibition is 3.75%.

For the compound `Cc1ccc(C)c(N2CCN(C(=S)Nc3ccc4nc(N5CCOCC5)cc(C)c4c3)CC2)c1`, the inhibition was -4.9%.

Regarding `CCN(CCCNC(=O)CNC(=O)c1nn(-c2ccc(OC)cc2)c(=O)c2ccccc12)c1cccc(C)c1`, the inhibition is 8.46%.

For the compound `Cc1cc2c(cc1C)CSC(c1ccccc1O)SC2`, the inhibition is 13.6%.

Turning to `Cc1cc2c(cc1C)CSC(c1ccc3ccccc3c1O)SC2`, the inhibition is -4.57%.

`CCOc1ccc2oc(=O)cc(CN3CCN(C(=O)c4ccco4)CC3)c2c1`: the inhibition is 4.6%.

Regarding `CN1/C(=C\C(=O)C[n+]2cccc(C(N)=O)c2)C(C)(C)c2ccccc21`, the inhibition was 0.09%.

Take `Cn1c(N)c(C(=O)COC(=O)c2ccco2)c(=O)n(C)c1=O`: the inhibition was 1.11%.

Turning to `Cn1c(N)c(C(=O)COC(=O)c2ccc(Br)o2)c(=O)n(C)c1=O`, the inhibition is 1.58%.

For the compound `Cc1ccc[n+](CC(=O)/C=C2\N(C)c3ccccc3C2(C)C)c1`, the inhibition is -2.49%.

As for `CN1/C(=C\C(=O)COC(=O)c2ccco2)C(C)(C)c2ccccc21`, the inhibition is 0.58%.

As for `CN1/C(=C\C(=O)COC(=O)c2ccc(O)cc2)C(C)(C)c2ccccc21`, the inhibition was -3.13%.

As for `COc1ccc(Cl)cc1NC(=O)CSc1nnc(-c2ccco2)o1`, the inhibition is -2.66%.

For the compound `O=C(OCC(=O)N1CCCCC1)c1c[nH]c(=O)[nH]c1=O`, the inhibition is -1.77%.

Turning to `COc1ccccc1C(=O)NC(CCSC)C(=O)NNC(=O)c1ccccc1O` (configuration not stated), the inhibition is -6.8%.

On to `CC(C)(C)C(=O)O/N=C(\N)c1ccc(Oc2cc(Cl)cc(Cl)c2)c([N+](=O)[O-])c1`, for which the inhibition was 0.8%.

Take `CCCCN1CC(O)=C(c2nc3ccccc3[nH]2)C1=N`: the inhibition was -10.6%.

Take `COc1ccc(NC(=O)N(C)C[C@H]2Oc3ccc(NC(=O)Cc4ccccc4)cc3C(=O)N([C@H](C)CO)C[C@@H]2C)cc1`: the inhibition was -4.97%.

Turning to `COc1ccc(C(=O)NCC(c2ccc3c(c2)OCO3)N2CCN(c3ccc(OC)cc3)CC2)cc1` (configuration not stated), the inhibition is 7.52%.

As for `O=C(COc1ncnc2cc([N+](=O)[O-])ccc12)NC1CCCCC1`, the inhibition was -3.77%.

Turning to `CCOC(=O)c1ccc(NC(=O)CSc2nc(C)nc3c2c(=O)n(C)c(=O)n3C)cc1`, the inhibition was -9.19%.

Turning to `CCCC/C(=N/O)c1c(C)[nH]c2ccccc12`, the inhibition was -0.42%.

Regarding `CCc1sc2nc(SCC(=O)Nc3cc(C)on3)n(-c3cccc(OC)c3)c(=O)c2c1C`, the inhibition was -0.05%.

As to `COc1ccc2c(c1)CCc1c(C(=O)Nc3c(C)nn(Cc4ccccc4)c3C)noc1-2`, the inhibition is 0.29%.

Consider `Cc1c(NC(=O)c2noc3c2CCc2ccccc2-3)c(=O)n(-c2ccccc2)n1C`, for which the inhibition is 43%.

As for `CC(C)(C)c1nnc(NC(=O)CCS(=O)(=O)Cc2ccccc2)s1`, the inhibition was -8.95%.

Regarding `O=C(Cc1ccc(Br)cc1)NC1CCSC1=O` (configuration not stated), the inhibition was -3.33%.

Take `O=C(c1cccs1)N1CCN(c2cccc(Cl)c2)CC1`: the inhibition was 0.26%.

As for `O=C(Cn1ccsc1=NC(=O)C(F)(F)F)c1ccccc1`, the inhibition is -3.48%.

`CC(=O)NC12CC3CC(C1)CC(C(=O)Nc1nc4ccc(S(C)(=O)=O)cc4s1)(C3)C2`: the inhibition is -8.67%.

Turning to `CC(=O)NC12CC3CC(C1)CC(C(=O)Nc1nccs1)(C3)C2`, the inhibition was -0.32%.

For `Cn1c(O)c(C2=c3ccccc3=NC2=O)[nH]c1=S`, the inhibition is 37%.

Regarding `Cc1ccc2c(c1)c(C1=NC(=S)NC1=O)c(O)n2C`, the inhibition is -2.95%.

Turning to `C/C(=N\NC(=O)c1ccc(Cn2cc([N+](=O)[O-])cn2)o1)c1cccc(NC(=O)c2cccnc2)c1`, the inhibition was -0.38%.

Take `Clc1cccc(C2Nc3cccc4cccc(c34)N2)c1`: the inhibition was 11.6%.

As for `O=C(c1ccccc1)c1ccc(OCCCN2CCCC2)cc1`, the inhibition is -9.38%.

Turning to `O=C(c1ccccc1)c1ccc(OCCCCN2CCCCC2)cc1`, the inhibition is 3.79%.

Consider `Cc1nc(Nc2c(Cl)cccc2Cl)sc1C(=O)Nc1ccccc1`, for which the inhibition was 12%.

As for `Cc1nc(Nc2ccccc2)sc1C(=O)Nc1ccccc1`, the inhibition is 7.98%.

Regarding `CC(NC(=O)/C(C#N)=C/c1cccs1)c1ccccc1` (configuration not stated), the inhibition was -1.56%.

As for `CCOCCN1CCN(c2nnc3n2-c2ccc(Cl)cc2C(c2ccccc2Cl)=NC3)CC1`, the inhibition is 4.83%.

Take `Clc1ccc2c(c1)C(c1ccccc1Cl)=NCc1nnc(Br)n1-2`: the inhibition was 6.91%.

As to `Cn1c(=O)c2c(nc(SCCN3CCOCC3)n2C)n(C)c1=O`, the inhibition was 1%.

`O=C(CCc1ccc(Oc2cc([N+](=O)[O-])cc([N+](=O)[O-])c2)cc1)NC1CCCC1`: the inhibition is 30.8%.

For `O=C(c1ccc(Oc2ccc([N+](=O)[O-])cc2)cc1)N1CCCCCC1`, the inhibition is 20.3%.

For `Cc1cc(C)nc(OC(C(=O)O)C(OCC(C)C)(c2ccccc2)c2ccccc2)n1` (configuration not stated), the inhibition is -3.41%.

For `Cc1cccc(C(=O)NC2CC(C)(C)NC(C)(C)C2)c1`, the inhibition is -6.34%.

`Cc1ccc(S(=O)(=O)/N=C2/NC(=O)/C(=C/c3ccc(Br)o3)S2)cc1`: the inhibition is -2.8%.

For the compound `COC(=O)c1ccc(CSc2nnc(CNC(=O)c3ccccc3F)o2)o1`, the inhibition was 4.26%.

As to `Cc1c(C2(O)CCCCC2)[nH]c2cc(C(F)(F)F)ccc12`, the inhibition is 15.3%.

In the case of `CCc1c(C2(O)CCCCC2)[nH]c2ccc(C#N)cc12`, the inhibition was 5.4%.

For `Cc1nn(S(=O)(=O)c2ccc(C(C)C)cc2)c(C)c1S(=O)(=O)N1CCOCC1`, the inhibition is -4.31%.

Take `Cc1nn(CC(=O)NCCCN2C(C)CCCC2C)c(=O)c2cc3occc3n12` (configuration not stated): the inhibition was 5.96%.

In the case of `CCCn1c(CC)nc([N+](=O)[O-])c1Sc1ccc(C)cc1`, the inhibition was -12%.

On to `CCCc1nc([N+](=O)[O-])c(S(=O)(=O)c2ccccc2)n1CC(C)C`, for which the inhibition is 10%.

In the case of `Cc1ccc(NC(=O)CN(C)C(=O)/C=C/c2ccc3c(c2)OCO3)cc1`, the inhibition was 6.72%.

For the compound `CN(CC(=O)Nc1ccc(OC(F)(F)F)cc1)C(=O)/C=C/c1ccco1`, the inhibition is 5.57%.
